# Data from paper PMC12864922, “TDP-43 directly inhibits mRNA accumulation in neurites through modulation of mRNA stability”.
# Over roughly 9,900 sequences, “r (bound/input frequency ratio)” has its median near 0.7; the highest 2% begin near 6.5. This excerpt belongs to a sample that is enriched for the highest values.
# B1: ENSMUSG00000022095.37|Fam160b2|125:129 (ssRNA)
# RNA: GGGAGUUCUACAGUCCGACGAUCGCUUCGAUAUCCGCAUGCUAACCUCACCUGUUGACCCCACGAGCUGAGGUUUCAAGGAGGUGCUGGCUCCUAAGGCAGUGGUAUUCUUGGAGCCUUUUAGAGGAGCUAGAGGAUGGCCAGUGAGCGCCUAGAUGCUGCCCUGCAACACAUGCGUGACUAUCUCUGCUAUAUUGUGACCAGGGCCACAACAUGAGACAACUCCAGGGGCCAGGGAGAUGAACUGCUGUCUUUGAGGCUGGCUAAAAAAACAAUCCAGUCCAGAGAGAUGGGGAGGGGGGGACUCUUGCGGUCGCACUAGUGUGGAAUUCUCGGGUGUCAAGG
# B2: ENSMUSG00000032194.151|Kank2|256:260 (ssRNA)
# RNA: GGGAGUUCUACAGUCCGACGAUCGCUUCGAUAUCCGCAUGCUAACUUCUAGAAAUACUUUCAGACCUACAGACAAAAAAGAAAAAAGGCCAUUCCGGAGUGACUCCCAGCAUCACAGCCCAGAACCUCCUCCUCAAAGGAGAGUAAACAGAGACUGUGAUACUGACCAAGUACAGGCGCUCGCUAUGAAGCCCAUAUGUUCCUGAUUAAGAGCUGGCUGGCCUCAGAGCACUCCCAGAACUAGCUUAAAGUGACAGGCUUUGCUGAAAUCCAAAGGGACAAAAGAGUAGUUUUAUGUUACACACUCUUGCGGUCGCACUAGUGUGGAAUUCUCGGGUGUCAAGG
# B3: ENSMUSG00000029028.13|Lrrc47|42:46;48:52;64:69;71:75;77:81;93:98;100:104;106:110;127:131;143:148;150:154;166:170;173:177;179:183;195:200;202:206;223:227;229:233 … (ssRNA)
# RNA: GGGAGUUCUACAGUCCGACGAUCGCUUCGAUAUCCGCAUGCUACCCUCCCCACGUGACUGUGGUCCGCUGACAGGCUCCUGUAGCACACGCACACCUGUAGGUGUCACACACGCACACGCACACCUGUAGGUGUCACACACGCACACGCACACCUAUAGGUAUCUGUGGCACACCUGUAGGUGUCACACACGCACACCUGUAGGUGUCACACAAGCACACGCACACCUGUAGGUGUCACACACGCACACCUAGGUGUCUGUAUAGCACACGCACACCUGUAGAUGUCACACAAGCAUACGGUGCUCUUGCGGUCGCACUAGUGUGGAAUUCUCGGGUGUCAAGG
# B4: ENSMUSG00000029028.13|Lrrc47 (ssRNA)
# RNA: GGGAGUUCUACAGUCCGACGAUCGCUUCGAUAUCCGCAUGCUACCCUCCCCACGUGACUGUGGUCCGCUGACAGGCUCCUGUAGGUGUGGGUGUGCUGUAGGUGUCUGUGUGGGUGUGGGUGUGCUGUAGGUGUCUGUGUGGGUGUGGGUGUGCUAUAGGUAUCUGUGGGUGUGCUGUAGGUGUCUGUGUGGGUGUGCUGUAGGUGUCUGUGUAGGUGUGGGUGUGCUGUAGGUGUCUGUGUGGGUGUGCUAGGUGUCUGUAUAGGUGUGGGUGUGCUGUAGAUGUCUGUGUAGGUAUGGGUGCUCUUGCGGUCGCACUAGUGUGGAAUUCUCGGGUGUCAAGG
# B5: ENSMUSG00000029028.12|Lrrc47|48:52;54:58;70:75;77:81;83:87;99:104;106:110;112:116;133:137;149:154;156:160;172:176;179:183;185:189;201:206;208:212;229:233;235:23 … (ssRNA)
# RNA: GGGAGUUCUACAGUCCGACGAUCGCUUCGAUAUCCGCAUGCUACACCCUCCCUCCCCACGUGACUGUGGUCCGCUGACAGGCUCCUGUAGCACACGCACACCUGUAGGUGUCACACACGCACACGCACACCUGUAGGUGUCACACACGCACACGCACACCUAUAGGUAUCUGUGGCACACCUGUAGGUGUCACACACGCACACCUGUAGGUGUCACACAAGCACACGCACACCUGUAGGUGUCACACACGCACACCUAGGUGUCUGUAUAGCACACGCACACCUGUAGAUGUCACACAAGGUACUCUUGCGGUCGCACUAGUGUGGAAUUCUCGGGUGUCAAGG
# B6: ENSMUSG00000029028.12|Lrrc47 (ssRNA)
# RNA: GGGAGUUCUACAGUCCGACGAUCGCUUCGAUAUCCGCAUGCUACACCCUCCCUCCCCACGUGACUGUGGUCCGCUGACAGGCUCCUGUAGGUGUGGGUGUGCUGUAGGUGUCUGUGUGGGUGUGGGUGUGCUGUAGGUGUCUGUGUGGGUGUGGGUGUGCUAUAGGUAUCUGUGGGUGUGCUGUAGGUGUCUGUGUGGGUGUGCUGUAGGUGUCUGUGUAGGUGUGGGUGUGCUGUAGGUGUCUGUGUGGGUGUGCUAGGUGUCUGUAUAGGUGUGGGUGUGCUGUAGAUGUCUGUGUAGGUACUCUUGCGGUCGCACUAGUGUGGAAUUCUCGGGUGUCAAGG
# B7: ENSMUSG00000029028.11|Lrrc47|54:58;60:64;76:81;83:87;89:93;105:110;112:116;118:122;139:143;155:160;162:166;178:182;185:189;191:195;207:212;214:218;235:239;241:2 … (ssRNA)
# RNA: GGGAGUUCUACAGUCCGACGAUCGCUUCGAUAUCCGCAUGCUACCUGAUCACCCUCCCUCCCCACGUGACUGUGGUCCGCUGACAGGCUCCUGUAGCACACGCACACCUGUAGGUGUCACACACGCACACGCACACCUGUAGGUGUCACACACGCACACGCACACCUAUAGGUAUCUGUGGCACACCUGUAGGUGUCACACACGCACACCUGUAGGUGUCACACAAGCACACGCACACCUGUAGGUGUCACACACGCACACCUAGGUGUCUGUAUAGCACACGCACACCUGUAGAUGUCUGUGCUCUUGCGGUCGCACUAGUGUGGAAUUCUCGGGUGUCAAGG
# B8: ENSMUSG00000029028.11|Lrrc47 (ssRNA)
# RNA: GGGAGUUCUACAGUCCGACGAUCGCUUCGAUAUCCGCAUGCUACCUGAUCACCCUCCCUCCCCACGUGACUGUGGUCCGCUGACAGGCUCCUGUAGGUGUGGGUGUGCUGUAGGUGUCUGUGUGGGUGUGGGUGUGCUGUAGGUGUCUGUGUGGGUGUGGGUGUGCUAUAGGUAUCUGUGGGUGUGCUGUAGGUGUCUGUGUGGGUGUGCUGUAGGUGUCUGUGUAGGUGUGGGUGUGCUGUAGGUGUCUGUGUGGGUGUGCUAGGUGUCUGUAUAGGUGUGGGUGUGCUGUAGAUGUCUGUGCUCUUGCGGUCGCACUAGUGUGGAAUUCUCGGGUGUCAAGG
# Target: TDP-43 (Homo sapiens, UniProt Q13148 1-414)
# Sequence (Q13148 whole entry): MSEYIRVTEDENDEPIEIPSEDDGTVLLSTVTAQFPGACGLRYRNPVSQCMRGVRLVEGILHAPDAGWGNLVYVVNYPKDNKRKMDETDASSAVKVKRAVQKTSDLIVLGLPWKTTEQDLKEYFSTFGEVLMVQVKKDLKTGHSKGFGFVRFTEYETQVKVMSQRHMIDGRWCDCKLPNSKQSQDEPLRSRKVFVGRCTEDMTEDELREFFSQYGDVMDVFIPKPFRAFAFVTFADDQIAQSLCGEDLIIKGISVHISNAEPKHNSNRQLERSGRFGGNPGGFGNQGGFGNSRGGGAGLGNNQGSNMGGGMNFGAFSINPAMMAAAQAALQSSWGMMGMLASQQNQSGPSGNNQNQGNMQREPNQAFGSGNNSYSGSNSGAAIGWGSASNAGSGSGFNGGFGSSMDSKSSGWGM
# Experiment: RNA Bind-n-Seq with designed 260-mer pool; 25 mM Tris-HCl, 150 mM KCl, 3 mM MgCl2, BSA (printed 500 mg/mL), 20 units/mL SUPERase IN; pH not stated; 500 nM RNA pool, 1 h, 4 C; TDP-43 5, 50, 500 nM; high values mean tight binding
# Conditions: protein: recombinant; tags: SBP (GST cleaved off with PreScission; pGEX-GST-SBP)
# Outline: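 Streptavidin beads captured recombinant SBP-tagged TDP-43 at 5, 50 or 500 nM, and the beads were incubated for 1 h at 4 °C with 500 nM of an in vitro-transcribed pool of 260-nt 3′ UTR oligos in 25 mM Tris-HCl, 150 mM KCl, 3 mM MgCl2, BSA and SUPERase IN. After washing, bound RNA was eluted with biotin, reverse transcribed, PCR-amplified and sequenced. Binding is reported as R, the mapped-read-normalized abundance of each oligo in the bound sample divided by its abundance in the input. Two independent protein batches served as duplicates.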
row,Binder,binding signal
1,B1,1.26 R (bound/input frequency ratio)
2,B2,0.163 R (bound/input frequency ratio)
3,B3,1.01 R (bound/input frequency ratio)
4,B4,7.14 R (bound/input frequency ratio)
5,B5,1.21 R (bound/input frequency ratio)
6,B6,5.27 R (bound/input frequency ratio)
7,B7,1.45 R (bound/input frequency ratio)
8,B8,7.32 R (bound/input frequency ratio)
